Only some compounds are listed: those with a hit (about 8% of all), similar ones and a draw of the others.
KB-3-1 cytotox: KB-3-1 parental cell cytotoxicity; KB-3-1 viability, CellTiter-Glo ATP luminescence, 72 h; Potency, µM (top dose mostly 46.1 µM), usual class: cytotoxic; actives 1.4% (n = 400,000); AID 1347075; also: % is scaled to controls: 0 for no effect and ±100 for the full control effect; nearly all actives have a fitted effect of over 60% in size
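KB-3-1 parental drug-naive adenocarcinoma cells in DMEM/10% FBS, incubated 72 h at 37 C with pin-transferred compounds across a concentration series. Viability by CellTiter-Glo luminescence; concentration-response curves fitted after normalization.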
MCF10A rerep: DNA re-replication induction in MCF 10a cells; MCF 10A DNA re-replication, Hoechst nuclear intensity, 48 h; Potency, µM (series often up to 46.1 µM), for the others: at the highest dose activity, positive = re-replication, hits mostly activators; actives 2.9% (n = 350,000); AID 624296; also: % of control where 0% means no effect; nearly all actives have a fitted effect of over 50% in size
KB-V1 MDR tox: KB-V1 MDR subline cytotoxicity | KB-V1 MDR cells viability, CellTiter-Glo, 72 h | Potency, µM (series often up to 46.1 µM), hits mostly cytotoxic | actives 3.4% (n = 400,000); also: % is scaled to controls: 0 for no effect and ±100 for the full control effect; nearly all actives have a fitted effect of over 60% in size
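Cytotoxicity toward P-gp-expressing KB-V1 cells was determined as loss of CellTiter-Glo luminescence after 72 h at 37 degrees C. Compounds were tested in quantitative HTS format across a concentration range, with curves fitted to normalized data.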
HT1080NT lethal: kills 2HG-producing HT-1080-NT fibrosarcoma cells | HT-1080-NT fibrosarcoma viability, CellTiter-Glo ATP luminescence, 48 h | Potency, µM (titrated, usually from 46.1 µM), inactives show at the top dose activity, negative = less viability, most hits filed as cytotoxic | actives 1.6% (n = 360,000);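 also: NT is the 2HG producing partner of a matched IDH1 knockdown line; 0% = DMSO-treated cells and -100% = media-only wells without cells; nearly all actives have a fitted effect of over 55% in size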
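HT-1080-NT; 750 cells/well; 5% FBS RPMI; 48 h compound, 37 degrees C; CellTiter-Glo luminescence; curve fitting and curve-class assignment.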
HT1080 IDH1KD tx: HT-1080 IDH1 knockdown cell toxicity (counter line); Potency, µM (titrated, usually from 46.1 µM), for inactives: at the top dose activity, negative = toxicity, actives largely listed as cytotoxic; actives 2% (n = 360,000); HT-1080 IDH1 knockdown viability, ATP luminescence, 48 h;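 also: 0% = DMSO wells and -100% = cell-free medium wells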
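Luminescent ATP read-out (CellTiter-Glo, 10 min at room temperature) after 48 h compound exposure at 37 °C gave viability of IDH1-knockdown HT-1080 cells. Activity was normalised to DMSO and cell-free wells, then fitted as concentration-response curves.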
SW480 rereplic: DNA re-replication induction in SW480 cells; SW480 DNA re-replication, Hoechst DNA content imaging, 48 h; actives 1.8% (n = 340,000); AID 624297; Potency, µM (highest dose often 46.1 µM), inactives show at the highest dose re-replication activation, actives largely listed as activators; also: % of control where 0% means no effect; nearly all actives have a fitted effect of over 55% in size
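Cells (250 per well) received 23 nL compound or DMSO by pin tool and were kept 48 hr at 37 C, 5% CO2. Nuclei were then stained with Hoechst for 40 min and scanned for DNA content.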
An asterisk follows results filed as active. Calls follow the shape of the dose curve; as a rule, active = well fitted curve in the direction sought with a large enough effect; inconclusive = small, poorly fitted or top-dose-only effect, or another doubt; inactive = no such curve, though single readings can be large; an effect the other way counts as inactive or inconclusive. Potency is read from the fitted curve at half-maximal effect.

COc1ccc(NC(=O)C(C)(C)Oc2ccc(Cl)cc2)cn1 was read as KB-3-1 cytotox inactive, MCF10A rerep 1%, KB-V1 MDR tox 15µM*, HT1080NT lethal 9%, HT1080 IDH1KD tx 5% and SW480 rereplic -2%.
Screening COc1ccc(/C=C2\SC(=O)N=C2N)cc1OC returned KB-3-1 cytotox inactive, MCF10A rerep 1%, KB-V1 MDR tox inactive, HT1080NT lethal -15%, HT1080 IDH1KD tx -13% and SW480 rereplic -7%.
Screening O=C(CS(=O)(=O)c1ccccc1)Nc1ccc(Br)cn1 returned KB-3-1 cytotox inactive, MCF10A rerep 2%, KB-V1 MDR tox 16µM*, HT1080NT lethal -5%, HT1080 IDH1KD tx -3% and SW480 rereplic -1%.
CCn1c(C)[n+](CCCS(=O)(=O)[O-])c2cc(Cl)c(Cl)cc21 was read as KB-3-1 cytotox inactive, MCF10A rerep -2%, KB-V1 MDR tox inactive, HT1080NT lethal 11%, HT1080 IDH1KD tx 1% and SW480 rereplic 12%.
`Cc1ccc(S(=O)(=O)NCCC(c2ccc(F)cc2)c2ccco2)cc1` (configuration not stated) gave KB-3-1 cytotox inconclusive, MCF10A rerep inconclusive, KB-V1 MDR tox 21µM*, HT1080NT lethal -8%, HT1080 IDH1KD tx -23% and SW480 rereplic 6%.
Screening Cn1c(=O)c(/C=C/c2ccccc2)nc2ccccc21 returned KB-3-1 cytotox inconclusive, MCF10A rerep 12µM*, KB-V1 MDR tox 15µM*, HT1080NT lethal -5%, HT1080 IDH1KD tx -5% and SW480 rereplic inconclusive.
O=C(NC1CCCC1)C(c1ccncc1)N(CC1CCCO1)C(=O)Cn1nnc(-c2cccs2)n1 (configuration not stated) was read as KB-3-1 cytotox inconclusive, MCF10A rerep 11%, KB-V1 MDR tox 23µM*, HT1080NT lethal 16%, HT1080 IDH1KD tx 4% and SW480 rereplic 0%.
`NS(=O)(=O)c1ccc(NC(=O)c2cc(-c3cc(Cl)ccc3O)n[nH]2)cc1` gave KB-3-1 cytotox inactive, MCF10A rerep 1%, KB-V1 MDR tox inactive, HT1080NT lethal inconclusive, HT1080 IDH1KD tx 18µM* and SW480 rereplic 2%.
For COc1ccc(-n2cc(-c3ccccc3)[nH]c2=S)c(OC)c1 the results were KB-3-1 cytotox 16µM*, MCF10A rerep 16µM*, KB-V1 MDR tox inactive, HT1080NT lethal inconclusive, HT1080 IDH1KD tx inconclusive and SW480 rereplic 18µM*.
`CSc1cccc(CN2CCCC(CO)(Cc3cccc(Cl)c3)C2)c1` (configuration not stated) gave KB-3-1 cytotox inactive, MCF10A rerep -1%, KB-V1 MDR tox inactive, HT1080NT lethal 14%, HT1080 IDH1KD tx 6% and SW480 rereplic -10%.
For CCCCOCCCNC1=NCCCCC1 the results were KB-3-1 cytotox inactive, MCF10A rerep -1%, KB-V1 MDR tox inactive, HT1080NT lethal 1%, HT1080 IDH1KD tx -5% and SW480 rereplic 0%.
`COCCN(C(=O)Cc1cccs1)C(C(=O)NCc1ccc(OC)cc1)c1ccccc1` (configuration not stated) gave KB-3-1 cytotox inactive, MCF10A rerep -35%, KB-V1 MDR tox inactive, HT1080NT lethal -1%, HT1080 IDH1KD tx 0% and SW480 rereplic 0%.
For CCc1ccc(OCC(=O)NCc2nc(-c3cccc(C)c3)no2)c(Br)c1 the results were KB-3-1 cytotox inactive and KB-V1 MDR tox inconclusive.
Screening CCn1c(=O)c(C(=O)Nc2cccnc2)c(O)c2ccccc21 returned KB-3-1 cytotox inactive, MCF10A rerep 2%, KB-V1 MDR tox inactive, HT1080NT lethal 9%, HT1080 IDH1KD tx 4% and SW480 rereplic -2%.
CCCCCNC(=O)C(c1ccc(C#N)cc1)n1c(=O)c(-c2ccco2)nc2ccccc21 (configuration not stated) was read as KB-3-1 cytotox inactive, KB-V1 MDR tox inactive, HT1080NT lethal -10% and HT1080 IDH1KD tx -8%.
Screening CCN(c1ccc(OC)cc1)S(=O)(=O)c1nnc(NC(=O)COc2ccc(C)cc2)s1 returned KB-3-1 cytotox inconclusive, MCF10A rerep 8%, KB-V1 MDR tox inactive, HT1080NT lethal -9%, HT1080 IDH1KD tx -6% and SW480 rereplic -1%.
For CCc1cccc2c(C(=O)C(NCCCOC)c3ccccc3)c[nH]c12 (configuration not stated) the results were KB-3-1 cytotox inactive, MCF10A rerep inconclusive, KB-V1 MDR tox inactive, HT1080NT lethal 16µM*, HT1080 IDH1KD tx inconclusive and SW480 rereplic 19%.
`CN(Cc1ccccc1)C(=O)C1CCCN(Cc2cccc(Cl)c2)C1` (configuration not stated) gave KB-3-1 cytotox inconclusive, MCF10A rerep 0.29µM*, KB-V1 MDR tox inactive, HT1080NT lethal inconclusive, HT1080 IDH1KD tx inconclusive and SW480 rereplic -43%.
Cc1[nH]c2ccccc2c1/C=N/NC(=O)c1cc(-c2ccccc2)n[nH]1 was read as KB-3-1 cytotox inactive, MCF10A rerep 0%, KB-V1 MDR tox inactive, HT1080NT lethal 15µM*, HT1080 IDH1KD tx 15µM* and SW480 rereplic -19%.
Screening C/C(=N\NC(=O)COc1ccc(C(C)(C)C)cc1)c1ccc(N2CCOCC2)cc1 returned KB-3-1 cytotox inactive, MCF10A rerep 9.2µM*, KB-V1 MDR tox inactive, HT1080NT lethal inconclusive, HT1080 IDH1KD tx -25% and SW480 rereplic -81%.
Screening C[C@H](CO)N1C[C@H](C)[C@@H](CN(C)C(=O)Nc2ccc(C(F)(F)F)cc2)Oc2ccc(NC(=O)C3CCCCC3)cc2C1=O returned KB-3-1 cytotox inactive, MCF10A rerep -8%, KB-V1 MDR tox inactive, HT1080NT lethal -3%, HT1080 IDH1KD tx -2% and SW480 rereplic 2%.
Screening COc1ccc(/C=C2\C(=O)NCC(=O)N2C)cc1 returned KB-3-1 cytotox inactive, MCF10A rerep -5%, KB-V1 MDR tox inactive, HT1080NT lethal -6%, HT1080 IDH1KD tx 0% and SW480 rereplic 2%.
Screening O=C1OC(Nc2ccc3c(c2)OCO3)c2ccccc21 (configuration not stated) returned KB-3-1 cytotox inconclusive, MCF10A rerep inconclusive, KB-V1 MDR tox inconclusive, HT1080NT lethal inconclusive, HT1080 IDH1KD tx 18µM* and SW480 rereplic inconclusive.
Screening COc1cc2cc(C)nc(Cc3cccc4ccccc34)c2cc1OC returned KB-3-1 cytotox inactive, MCF10A rerep 13µM*, KB-V1 MDR tox inactive, HT1080NT lethal inconclusive, HT1080 IDH1KD tx inconclusive and SW480 rereplic 5%.
`COc1ccc(CCC(=O)NNC(=O)c2ccc(F)cc2)cc1` gave KB-3-1 cytotox inactive, MCF10A rerep 0%, KB-V1 MDR tox inactive, HT1080NT lethal 9%, HT1080 IDH1KD tx 4% and SW480 rereplic -32%.
CCCn1c(/C=C/c2ccccc2)nc2ccccc21 was read as KB-3-1 cytotox inactive, MCF10A rerep 23µM*, KB-V1 MDR tox inactive, HT1080NT lethal 10µM*, HT1080 IDH1KD tx 10µM* and SW480 rereplic inconclusive.
